Measurements: PubChem BioAssay AID1159580 (chemical genetic matrix, 2015)
The whole screen tested about 5,500 compounds, of which about 2,000 (36%) were called active. Not shown: some 18% with an inconclusive outcome. No stated cut-off is given here; in the data, active means normalized growth mostly below about 0.91 (no sharp cut-off); inconclusive means no clear call, values can overlap the other calls; inactive means mostly above about 0.92. Some of the results follow.

Assay: chemical genetic growth profiling, strain panel (AID 1159580);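 further: tested at 20 µM; growth read once vehicle control cultures reached saturation at 30 °C; 1 = growth at the plate median or of vehicle wells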
Conditions: S. cerevisiae deletion strains, growth OD

Measured: normalized growth

CCNC(=O)N1CCN(CCCC(c2ccc(F)cc2)c2ccc(F)cc2)CC1
inactive: locus YAL040C, strain CLN3, stronger effect = lower value 0.994 | locus YCL061C, strain MRC1 (second series), stronger effect = lower value 0.99 | locus YDR150W, strain NUM1, stronger effect = lower value 0.982 | locus YDR363W, strain ESC2, stronger effect = lower value 1.04 | locus YER002W, strain NOP16, stronger effect = lower value 1 | locus YJR075W, strain HOC1, stronger effect = lower value 0.988 | locus YMR263W, strain SAP30, stronger effect = lower value 0.988 | locus YNL175C, strain NOP13, stronger effect = lower value 1.03 | locus YNL197C, strain WHI3, stronger effect = lower value 1.02 | locus YNL224C, strain SQS1, stronger effect = lower value 1.04 | locus YNL322C, strain KRE1, stronger effect = lower value 0.974 | locus YOR083W, strain WHI5 (second series), stronger effect = lower value 1 | locus YPL055C, strain LGE1, stronger effect = lower value 0.916
